Experimental data reported in PubChem BioAssay (Tox21).
Inconclusive results are not listed. Where a call stands in place of a potency, no number is given. The source made the active and inactive calls. Calls follow the shape of the dose curve; as a rule, active = well fitted activation curve with a large enough effect in the repeat runs; inconclusive = weak or mixed curves; inactive = flat fitted curve, though single readings scatter.

Experiment: A CellTox Green Cytotoxicity Assay to monitor cytotoxicity in HEK293 cells - 16 hour (AID 1224888); also: nearly all actives have a fitted effect of over 35% in size
Details: CellTox Green fluorescence; series mostly up to 76.8 µM
From the text: National Center for Advancing Translational Sciences [NCATS]
NIH Chemical Genomics Center [NCGC]
U.S. Environmental Protection Agency [EPA]
National Institutes of Environmental Health Sciences [NIEHS]
National Toxicology Program [NTP]
Cell-based models are critical for drug discovery. Determining the natural cytotoxic effects resulting from test compounds is an essential research activity. A CellTox Green Cytotoxicity Assay to monitor cytotoxicity in real time of continues cell culture during 40 hours of the compound treatment was used to screen Tox21 10K library compounds in Hek293 cells. CellTox Green Cytotoxicity Assay is a nonlytic, homogeneous, biofluorescent method to measure cytotoxicity in cell culture after experimental manipulation. The assay system uses a proprietary asymmetric cyanine dye that is excluded from viable cells but preferentially stains the dead cell's DNA. […] Viable cells produce no appreciable increases in fluorescence. Therefore, the fluorescence signal produced by the binding interaction with dead cell DNA is proportional to cytotoxicity.
The mixture of Hek293 cell suspension and reagents were dispensed at 600cells/6 ul/well in 1536-well tissue culture treated black solid bottom plates using a Multidrop dispenser. After the assay plates were incubated at a 37 C/5% CO2 incubator for 5 hours, 23 nL of compounds dissolved in DMSO, positive and negative controls was transferred to the assay plate by a pintool work station. The plates were incubated at 37 C for 40 hours. The fluorescence intensity were measured at 0h, 8h, 16h, 24h, 32h and 40h time points using ViewLux plate reader during compound treatment.
Potency is read from the fitted curve at half-maximal effect.

Row | SMILES | Potency
1 | C=CC(=O)OCCOc1ccccc1 | inactive
2 | CN(C)C(=O)NC1(c2ccccc2)CCN(CC[C@@]2(c3ccc(F)c(F)c3)CN(C(=O)c3ccccc3)CCO2)CC1 | inactive
3 | CCO[C@H](Cc1ccc(OCCc2ccc(OS(C)(=O)=O)cc2)cc1)C(=O)O | inactive
4 | O=S(c1cc(Cl)cc(Cl)c1O)c1cc(Cl)cc(Cl)c1O | inactive
5 | CC(C)O.CC(C)O.CCOC(=O)/C=C(\C)O.CCOC(=O)/C=C(\C)O.[Ti] | inactive
6 | CCCCCCCCCCCc1ccccc1 | inactive
7 | NS(=O)(=O)c1ccc(N2CCCCS2(=O)=O)cc1 | inactive
8 | O=C(O)C1(C(=O)Nc2ccc(Cl)cc2Cl)CC1 | inactive
9 | CC1OC(=O)C(C)OC1=O (stereo not given) | inactive
10 | C=CCOc1ccccc1OCC(O)CNC(C)C (stereo not given) | inactive
11 | C#Cc1cccc(Nc2ncnc3cc(OCCOC)c(OCCOC)cc23)c1 | inactive
12 | CC(=O)c1ccc2c(c1)N(CCCN(C)C)c1ccccc1S2 | inactive
13 | CC(C)C[C@H]1C(=O)N2CCC[C@H]2[C@]2(O)O[C@](NC(=O)[C@@H]3C=C4c5cccc6[nH]c(Br)c(c56)C[C@H]4N(C)C3)(C(C)C)C(=O)N12 | inactive
14 | CN1CCN(C(c2ccccc2)c2ccccc2)CC1 | inactive
15 | CC(C)CC(=O)C1C(=O)c2ccccc2C1=O | inactive
16 | O=C1CCC(=O)O1 | inactive
17 | CCCCCC[C@@H](O)C/C=C\CCCCCCCC(=O)OC | inactive
18 | CCN(CC)CCOC(=O)C(Cc1cccc2ccccc12)CC1CCCO1 (stereo not given) | inactive
19 | CC(C)OC(=O)C(C)N(C(=O)c1ccccc1)c1ccc(F)c(Cl)c1 (stereo not given) | inactive
20 | NC(=O)C(c1ccccc1)(c1ccccc1)[C@@H]1CCN(CCc2ccc3c(c2)CCO3)C1 | 21.3 µM (active)

Row | SMILES | Potency
21 | O[C@@H](COc1cccc2ncccc12)CN1CCN(C2c3ccccc3[C@@H]3[C@H](c4ccccc42)C3(F)F)CC1 (stereo not given in full) | inactive
22 | Nc1c(CC(=O)O)cccc1C(=O)c1ccc(Br)cc1 | inactive
23 | COc1ccc(-c2nc3ccc(C4=NNC(=O)CC4C)cc3[nH]2)cc1 (stereo not given) | inactive
24 | CCCn1cnc2c1c(=O)n(CCCCC(C)=O)c(=O)n2C | inactive
25 | C[C@@H]1C[C@H]2[C@@H]3CCC4=CC(=O)C=C[C@]4(C)[C@@]3(F)[C@@H](O)C[C@]2(C)[C@@]1(O)C(=O)COC(=O)c1ccncc1 | inactive
26 | COS(=O)(=O)C(F)(F)F | inactive
27 | COc1ccc(C(=O)N2CCN(CC(=O)N3CCOCC3)CC2)cc1 | inactive
28 | O=C1OC(=O)C2C3C=CC(C3)C12 (stereo not given) | inactive
29 | CNCCCN1c2ccccc2CCc2ccccc21 | inactive
30 | CCCCCCc1ccc(-c2ccc(C#N)cc2)cc1 | inactive
31 | Cc1nn(C)c(Oc2ccccc2)c1/C=N/OCc1ccc(C(=O)OC(C)(C)C)cc1 | inactive
32 | CCOC(=O)C(=O)CCc1ccccc1 | inactive
33 | c1ccc(CNCCNCc2ccccc2)cc1 | inactive
34 | CC(=O)OC[C@H]1O[C@@H](n2ncc(=O)[nH]c2=O)[C@H](OC(C)=O)[C@@H]1OC(C)=O | inactive
35 | COc1cc(Cl)c(OC)cc1N | inactive
36 | Cc1ccc(C(=O)Oc2ccc(C(O)CNC(C)(C)C)cc2OC(=O)c2ccc(C)cc2)cc1 (stereo not given) | 26.8 µM (active)
37 | Cc1ncc(CO)c(C=O)c1O | inactive
38 | Nc1cccc(S(=O)(=O)c2cccc(N)c2)c1 | inactive
39 | CC(COCCO)OCCO (stereo not given) | inactive
40 | CN(C)CCN(Cc1ccc(Cl)cc1)c1ccccn1 | inactive
